In PubChem BioAssay (EPA / NIEHS):
The source made the active and inactive calls. The calls were made as follows: active = hit-call score of the fitted dose curve at least 0.9, where 1 is the maximum; inactive = score below 0.9.

What was measured:
[1] = CEETOX_H295R_PROG: CeeTox H295R High-throughput Steroidogenesis Assay for Progesterone (PROG) (AID 2283442); conditions: actives raise or lower the signal;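 as to AC50: human H295R adrenal cells primed with 10 µM forskolin before dosing; progesterone secreted into medium by H295R cells measured by HPLC-MS/MS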
Outline: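 Adrenal H295R line, forskolin-stimulated (10 uM, 48 h) before dosing. 48 h exposure, 0.1% DMSO vehicle. Secreted progesterone by reverse-phase HPLC with ESI+ MS/MS quantification; DMSO-normalised bidirectional curve fit.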

[2] = read-out: Tumor necrosis factor receptor superfamily member 6 (Homo sapiens) (UniProt P25445); test: LTEA_HepaRG_FAS: Life Technologies and Expression Analysis (LTEA) Assay for Fas cell surface death receptor (FAS) using HepaRG (AID 2283447); conditions: mRNA level, 48 h; actives raise or lower the signal
Outline: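 FAS transcript level was measured by TaqMan qRT-PCR against three housekeeping genes after 48 h chemical exposure. Cells were HepaRG, 0.5% DMSO vehicle, with a top concentration of 100 uM and half-log dilutions over eight points, in duplicate.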

[3] = read-out: Fatty acid synthase (Homo sapiens) (UniProt P49327); test: LTEA_HepaRG_FASN: Life Technologies and Expression Analysis (LTEA) Assay for Fatty Acid Synthase (FASN) using HepaRG (AID 2283448); conditions: mRNA level, 48 h; actives raise or lower the signal
Outline: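 Differentiated human HepaRG cells were exposed for 48 h in serum-free induction medium to eight half-log concentrations up to 100 uM in 0.5% DMSO, in duplicate. FASN mRNA was quantified by TaqMan qRT-PCR, normalized to ACTB/GAPDH/POLR2A, and fitted bidirectionally against DMSO.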

[4] = read-out: Cyclin D2 (CCND2), CCND2 (gene 894); test: LTEA_HepaRG_CCND2: Life Technologies and Expression Analysis (LTEA) Assay for Cyclin D2 (CCND2) using HepaRG (AID 2283449); conditions: mRNA level, 48 h; actives raise or lower the signal
Outline: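 Read-out is CCND2 mRNA level measured by qRT-PCR in human HepaRG liver cells and normalised to three housekeeping genes. Chemicals were applied for 48 h at up to 100 uM, with gain or loss fitted relative to 0.5% DMSO.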

[5] = read-out: Cyclin Dependent Kinase Inhibitor 1A (CDKN1A), CDKN1A (gene 1026); test: LTEA_HepaRG_CDKN1A: Life Technologies and Expression Analysis (LTEA) Assay for Cyclin Dependent Kinase Inhibitor 1A (CDKN1A) using HepaRG (AID 2283450); conditions: mRNA level, 48 h; actives raise or lower the signal
Outline: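 Cryopreserved HepaRG cells were plated and cultured 48 h, then switched to serum-free induction medium. Chemicals (eight half-log concentrations, top 100 uM, 0.5% DMSO) were applied for 48 h. Lysates underwent qRT-PCR for CDKN1A with housekeeping normalization.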

[6] = read-out: Cyclin D1 (CCND1), CCND1 (gene 595); test: LTEA_HepaRG_CCND1: Life Technologies and Expression Analysis (LTEA) Assay for Cyclin D1 (CCND1) using HepaRG (AID 2283451); conditions: mRNA level, 48 h; actives raise or lower the signal
Outline: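 Human liver HepaRG line; 48 h dosing, 8 conc. ≤100 uM, 0.5% DMSO; TaqMan qRT-PCR mRNA, 3 housekeeping genes; bidirectional curve fit vs DMSO.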

[7] = read-out: catalase (CAT), CAT (gene 847); test: LTEA_HepaRG_CAT: Life Technologies and Expression Analysis (LTEA) Assay for catalase (CAT) using HepaRG (AID 2283452); conditions: mRNA level, 48 h; actives raise or lower the signal;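 as to AC50: TaqMan qRT-PCR signal normalized to ACTB GAPDH and POLR2A housekeeping genes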
Outline: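 Expression of CAT was quantified by TaqMan qRT-PCR with ACTB/GAPDH/POLR2A normalization after 48 h chemical exposure of HepaRG. Eight-point half-log series, top 100 uM, in 0.5% DMSO; gain or loss fitted against vehicle.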

[8] = read-out: flavin-containing dimethylaniline monooxygenases 3 (FMO3), FMO3 (gene 2328); test: LTEA_HepaRG_FMO3: Life Technologies and Expression Analysis (LTEA) Assay for flavin-containing dimethylaniline monooxygenases 3 (FMO3) using HepaRG (AID 2283453); conditions: mRNA level, 48 h; actives raise or lower the signal;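 as to AC50: FMO3 transcript by TaqMan qRT-PCR normalized to ACTB GAPDH and POLR2A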
Outline: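 HepaRG, 48 h exposure, 8-pt half-log series from 100 uM, 0.5% DMSO vehicle, duplicates; FMO3 transcript by Fluidigm TaqMan qRT-PCR, housekeeping-normalized; gain/loss fit vs DMSO.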

[9] = read-out: Cytochrome P450 (CYP1A1), CYP1A1 (gene 1543); test: LTEA_HepaRG_CYP1A1: Life Technologies and Expression Analysis (LTEA) Assay for Cytochrome P450 (CYP1A1) using HepaRG (AID 2283454); conditions: mRNA level, 48 h; actives raise or lower the signal
Outline: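 Induction of CYP1A1 mRNA in a human hepatic cell line was measured 48 h after dosing, with 1 mM phenobarbital as induction positive control and 0.5% DMSO vehicle as baseline for bidirectional curve fitting.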

[10] = read-out: CFLAR gene, CFLAR (gene 8837); test: LTEA_HepaRG_CFLAR: Life Technologies and Expression Analysis (LTEA) Assay for CFLAR gene using HepaRG (AID 2283455); conditions: mRNA level, 48 h; actives raise or lower the signal
Outline: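 HepaRG, 48 h exposure, 8-pt conc-response (100 uM top, half-log), 0.5% DMSO vehicle, duplicates. CFLAR expression by qRT-PCR; ACTB/GAPDH/POLR2A normalization; gain or loss fit vs DMSO baseline.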

[11] = read-out: Forkhead box O1 (FOXO1), FOXO1 (gene 2308); test: LTEA_HepaRG_FOXO1: Life Technologies and Expression Analysis (LTEA) Assay for Forkhead box O1 (FOXO1) using HepaRG (AID 2283456); conditions: mRNA level, 48 h; actives raise or lower the signal
Outline: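 Readout is FOXO1 transcript level by multiplexed qRT-PCR against three housekeeping genes, curve-fitted in both directions relative to 0.5% DMSO vehicle. Human HepaRG cultures received chemicals for 48 h, up to 100 uM in half-log steps.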

[12] = CEETOX_H295R_TESTO: CeeTox H295R High-throughput Steroidogenesis Assay for Testosterone (TESTO) (AID 2283457); conditions: actives raise or lower the signal
Outline: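 Testosterone synthesis is assessed in human adrenocortical H295R cells after 48 h of chemical exposure, using HPLC-MS/MS of extracted medium. Activity is fitted in both directions against DMSO control.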

[13] = read-out: growth arrest and DNA damage 45 (GADD45A), GADD45A (gene 1647); test: LTEA_HepaRG_GADD45A: Life Technologies and Expression Analysis (LTEA) Assay for growth arrest and DNA damage 45 (GADD45A) using HepaRG (AID 2283458); conditions: mRNA level, 48 h; actives raise or lower the signal
Outline: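 Differentiated HepaRG cells were exposed in duplicate for 48 h in serum-free induction medium to 8-point half-log concentrations up to 100 uM in 0.5% DMSO. GADD45A mRNA was measured by TaqMan qRT-PCR, normalized to ACTB, GAPDH and POLR2A, with bidirectional fitting versus DMSO.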

[14] = read-out: Forkhead box O3 (FOXO3), FOXO3 (gene 2309); test: LTEA_HepaRG_FOXO3: Life Technologies and Expression Analysis (LTEA) Assay for Forkhead box O3 (FOXO3) using HepaRG (AID 2283459); conditions: mRNA level, 48 h; actives raise or lower the signal
Outline: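 HepaRG, 48 h post-dose; 8 conc., half-log from 100 uM, 0.5% DMSO, duplicates; serum-free induction medium. Readout: FOXO3 mRNA, TaqMan qRT-PCR, housekeeping-normalized. Bidirectional curve fit vs DMSO baseline.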

[15] = read-out: ABC Transporter (ABCB1), ABCB1 (gene 5243); test: LTEA_HepaRG_ABCB1: Life Technologies and Expression Analysis (LTEA) Assay for ABC Transporter (ABCB1) using HepaRG (AID 2283460); conditions: mRNA level, 48 h; actives raise or lower the signal
Outline: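 Expression of ABCB1 was quantified by qRT-PCR against three housekeeping genes after human HepaRG cultures received test chemicals for 48 hours. Concentrations spanned eight half-log steps topping at 100 uM in 0.5% DMSO; gain or loss of signal was fitted relative to vehicle.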

[16] = read-out: growth arrest and DNA damage 45 (GADD45B), GADD45B (gene 4616); test: LTEA_HepaRG_GADD45B: Life Technologies and Expression Analysis (LTEA) Assay for growth arrest and DNA damage 45 (GADD45B) using HepaRG (AID 2283461); conditions: mRNA level, 48 h; actives raise or lower the signal
Outline: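 Values are bidirectional concentration-response fits against 0.5% DMSO controls. Underlying data: qRT-PCR mRNA levels in human HepaRG liver cells treated 48 h in serum-free induction medium, eight concentrations topping at 100 uM.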

[17] = read-out: ABC Transporter (ABCC3), ABCC3 (gene 8714); test: LTEA_HepaRG_ABCC3: Life Technologies and Expression Analysis (LTEA) Assay for ABC Transporter (ABCC3) using HepaRG (AID 2283462); conditions: mRNA level, 48 h; actives raise or lower the signal
Outline: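 Differentiated HepaRG liver cells receive test chemicals at eight concentrations (max 100 uM) for 48 h. Expression of ABCC3 is quantified by qRT-PCR against ACTB, GAPDH and POLR2A, and activity is fitted in both directions against the DMSO control.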

[18] = read-out: ABC Transporter (ABCB11), ABCB11 (gene 8647); test: LTEA_HepaRG_ABCB11: Life Technologies and Expression Analysis (LTEA) Assay for ABC Transporter (ABCB11) using HepaRG (AID 2283463); conditions: mRNA level, 48 h; actives raise or lower the signal
Outline: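 ABCB11 transcript levels are read by Fluidigm TaqMan qRT-PCR after 48 h chemical treatment of human HepaRG cells. Concentrations span 100 uM downward in half-log steps with 0.5% DMSO; gain or loss is fitted against DMSO controls.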

[19] = read-out: ABC Transporter (ABCC2), ABCC2 (gene 1244); test: LTEA_HepaRG_ABCC2: Life Technologies and Expression Analysis (LTEA) Assay for ABC Transporter (ABCC2) using HepaRG (AID 2283464); conditions: mRNA level, 48 h; actives raise or lower the signal
Outline: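 Gene expression of ABCC2 was determined by qRT-PCR in HepaRG cells exposed 48 h to chemicals (highest 100 uM, half-log dilutions). Activity was fitted in both directions relative to 0.5% DMSO vehicle.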

[20] = read-out: Broad substrate specificity ATP-binding cassette transporter ABCG2 (Homo sapiens) (UniProt Q9UNQ0); test: LTEA_HepaRG_ABCG2: Life Technologies and Expression Analysis (LTEA) Assay for ABC Transporter (ABCG2) using HepaRG (AID 2283465); conditions: mRNA level, 48 h; actives raise or lower the signal
Outline: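 Read-out is ABCG2 mRNA induction or loss quantified by qRT-PCR after 48 h chemical treatment of human HepaRG cells, normalized to three housekeeping genes. Concentrations reached 100 uM top in half-log steps; fitting was bidirectional against 0.5% DMSO.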

Measured: AC50

Sequence of Broad substrate specificity ATP-binding cassette transporter ABCG2 (Homo sapiens) (Q9UNQ0 whole entry, looked up): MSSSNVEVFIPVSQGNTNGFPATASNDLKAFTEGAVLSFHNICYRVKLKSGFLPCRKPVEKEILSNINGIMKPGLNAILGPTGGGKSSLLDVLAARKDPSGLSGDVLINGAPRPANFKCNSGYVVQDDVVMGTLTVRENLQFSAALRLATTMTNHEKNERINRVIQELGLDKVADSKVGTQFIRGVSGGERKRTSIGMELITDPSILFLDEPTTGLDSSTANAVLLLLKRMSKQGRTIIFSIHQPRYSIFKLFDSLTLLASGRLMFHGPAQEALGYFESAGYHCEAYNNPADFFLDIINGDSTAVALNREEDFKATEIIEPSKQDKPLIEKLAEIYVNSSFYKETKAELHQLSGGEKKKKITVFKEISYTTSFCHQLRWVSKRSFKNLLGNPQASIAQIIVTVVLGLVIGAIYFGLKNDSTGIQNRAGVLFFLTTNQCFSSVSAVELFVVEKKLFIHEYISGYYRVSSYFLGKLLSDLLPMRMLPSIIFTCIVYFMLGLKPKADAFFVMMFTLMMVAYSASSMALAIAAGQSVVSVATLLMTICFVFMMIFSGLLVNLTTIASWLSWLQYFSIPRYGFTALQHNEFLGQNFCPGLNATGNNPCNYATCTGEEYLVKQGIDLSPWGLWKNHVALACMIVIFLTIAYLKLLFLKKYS
Sequence of Fatty acid synthase (Homo sapiens) (P49327 whole entry, looked up): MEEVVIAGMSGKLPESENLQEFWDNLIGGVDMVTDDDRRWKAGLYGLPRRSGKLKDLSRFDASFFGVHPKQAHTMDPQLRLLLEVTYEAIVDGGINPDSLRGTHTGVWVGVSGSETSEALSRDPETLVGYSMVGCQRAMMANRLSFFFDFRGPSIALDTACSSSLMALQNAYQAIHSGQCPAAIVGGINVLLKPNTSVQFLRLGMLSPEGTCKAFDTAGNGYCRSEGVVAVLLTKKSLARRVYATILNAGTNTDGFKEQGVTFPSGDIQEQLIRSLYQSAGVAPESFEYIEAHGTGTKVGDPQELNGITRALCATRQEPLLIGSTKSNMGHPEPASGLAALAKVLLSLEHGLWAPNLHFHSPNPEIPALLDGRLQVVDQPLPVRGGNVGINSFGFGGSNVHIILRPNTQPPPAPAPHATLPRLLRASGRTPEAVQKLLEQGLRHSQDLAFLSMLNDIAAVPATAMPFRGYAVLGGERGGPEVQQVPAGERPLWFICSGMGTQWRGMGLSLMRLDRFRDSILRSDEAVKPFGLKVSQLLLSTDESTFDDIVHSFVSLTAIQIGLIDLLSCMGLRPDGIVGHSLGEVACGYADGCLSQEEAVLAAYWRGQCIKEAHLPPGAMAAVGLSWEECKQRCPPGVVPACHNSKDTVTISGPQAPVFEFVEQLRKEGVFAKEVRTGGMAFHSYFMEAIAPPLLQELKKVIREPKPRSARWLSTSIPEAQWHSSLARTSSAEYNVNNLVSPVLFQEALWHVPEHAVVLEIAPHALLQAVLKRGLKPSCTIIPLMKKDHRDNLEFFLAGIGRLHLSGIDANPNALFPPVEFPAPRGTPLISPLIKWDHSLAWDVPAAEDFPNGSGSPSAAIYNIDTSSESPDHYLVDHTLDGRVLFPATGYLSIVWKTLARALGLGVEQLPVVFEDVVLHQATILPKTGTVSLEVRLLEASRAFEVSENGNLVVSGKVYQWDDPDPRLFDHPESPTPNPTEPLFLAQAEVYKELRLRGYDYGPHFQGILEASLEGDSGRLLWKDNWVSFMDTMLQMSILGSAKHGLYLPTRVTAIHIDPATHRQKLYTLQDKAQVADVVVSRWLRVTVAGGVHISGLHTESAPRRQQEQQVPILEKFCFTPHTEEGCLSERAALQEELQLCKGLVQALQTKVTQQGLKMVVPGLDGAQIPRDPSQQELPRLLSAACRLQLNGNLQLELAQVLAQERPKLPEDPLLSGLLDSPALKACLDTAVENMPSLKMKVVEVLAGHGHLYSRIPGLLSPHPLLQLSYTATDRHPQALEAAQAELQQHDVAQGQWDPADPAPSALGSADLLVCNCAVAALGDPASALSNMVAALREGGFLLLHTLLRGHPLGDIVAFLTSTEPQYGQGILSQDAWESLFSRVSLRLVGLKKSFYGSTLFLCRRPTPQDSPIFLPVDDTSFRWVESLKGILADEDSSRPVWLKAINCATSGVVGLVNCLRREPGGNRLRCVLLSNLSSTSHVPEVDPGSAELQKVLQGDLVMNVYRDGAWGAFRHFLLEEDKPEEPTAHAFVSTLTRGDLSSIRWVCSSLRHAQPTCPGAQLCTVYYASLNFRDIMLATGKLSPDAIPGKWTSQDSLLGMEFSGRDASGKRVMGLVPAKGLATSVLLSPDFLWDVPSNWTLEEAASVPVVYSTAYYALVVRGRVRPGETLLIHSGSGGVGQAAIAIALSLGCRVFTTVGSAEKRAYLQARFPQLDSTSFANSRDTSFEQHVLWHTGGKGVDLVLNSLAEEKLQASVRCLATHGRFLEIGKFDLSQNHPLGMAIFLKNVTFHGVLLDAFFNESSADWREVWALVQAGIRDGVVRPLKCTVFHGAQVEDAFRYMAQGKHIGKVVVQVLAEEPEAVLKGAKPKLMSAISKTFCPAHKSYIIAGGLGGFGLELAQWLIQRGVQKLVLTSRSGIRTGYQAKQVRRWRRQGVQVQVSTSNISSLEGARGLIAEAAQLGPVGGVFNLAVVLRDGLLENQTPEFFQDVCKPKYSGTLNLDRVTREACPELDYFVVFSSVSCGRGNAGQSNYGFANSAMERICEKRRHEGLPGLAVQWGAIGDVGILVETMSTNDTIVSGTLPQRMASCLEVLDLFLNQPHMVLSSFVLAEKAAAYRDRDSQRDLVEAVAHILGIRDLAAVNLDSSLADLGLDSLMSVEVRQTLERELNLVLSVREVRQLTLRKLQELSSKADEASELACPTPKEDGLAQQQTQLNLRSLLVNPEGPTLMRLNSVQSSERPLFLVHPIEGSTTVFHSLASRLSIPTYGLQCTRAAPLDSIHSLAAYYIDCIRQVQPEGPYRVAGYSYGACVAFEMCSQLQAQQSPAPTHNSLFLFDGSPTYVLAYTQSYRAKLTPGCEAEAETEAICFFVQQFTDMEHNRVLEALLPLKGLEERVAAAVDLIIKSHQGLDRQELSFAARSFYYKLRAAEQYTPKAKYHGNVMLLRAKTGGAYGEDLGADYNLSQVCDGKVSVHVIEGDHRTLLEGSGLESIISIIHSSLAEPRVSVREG

CC1=C(C)S(=O)(=O)CCS1(=O)=O
active: [1] 1.03 µM | [2] 76.8 µM | [3] 81.6 µM | [5] 85.4 µM | [8] 90.9 µM | [9] 50 µM | [14] 14.7 µM | [15] 50 µM | [16] 88.8 µM | [17] 0.171 µM | [18] 81 µM
inactive: [4] | [6] | [7] | [10] | [11] | [12] | [13] | [19] | [20]

O=C1NC(=O)C(c2ccccc2)(c2ccccc2)N1
active: [9] 65.1 µM | [19] 50 µM
not listed: [11] | [12]
inactive: all other assays above

Cc1cc(Cc2ccc(N)c(C)c2)ccc1N
active: [1] 18.9 µM | [9] 50 µM | [15] 33.6 µM | [19] 50 µM
not listed: [6] | [11] | [12] | [20]
inactive: all other assays above

CCCCCCCCCC[N+](C)(C)[O-]
active: [1] 3.86 µM | [9] 50 µM
not listed: [6] | [11]
inactive: all other assays above

Cc1c(C)c2c(c(C)c1O)CCC(C)(COc1ccc(CC3SC(=O)NC3=O)cc1)O2 (stereo not given)
active: [7] 50 µM | [8] 93 µM | [9] 27.5 µM | [13] 0.262 µM | [14] 88.4 µM | [16] 37.7 µM | [18] 15.8 µM | [19] 93.7 µM
not listed: [4] | [11]
inactive: all other assays above

CO[C@@H]1COCC[C@@H]1N[C@@H]1CC[C@@](C(=O)N2CCc3ncc(C(F)(F)F)cc3C2)(C(C)C)C1
not listed: [1] | [12]
inactive: all other assays above

N[C@@H](Cc1c[nH]c2ccccc12)C(=O)O
active: [9] 10.9 µM
not listed: [1] | [12] | [20]
inactive: all other assays above

O=C1c2c(O)cccc2Cc2cccc(O)c21
active: [9] 22.1 µM
not listed: [6] | [12] | [18] | [20]
inactive: all other assays above

COc1ccc(C(=O)Nc2nc3ccccc3c(NCc3ccccc3)c2C#N)cc1
active: [1] 1.49 µM | [3] 10.3 µM | [5] 26.3 µM | [7] 18.7 µM | [8] 16.2 µM | [9] 1.39 µM | [16] 16 µM
not listed: [6] | [11] | [12] | [18] | [20]
inactive: all other assays above

Oc1ccc(O)cc1
active: [1] 3.17 µM | [9] 50 µM
not listed: [12] | [20]
inactive: all other assays above

CCN(CC)CCOc1ccc(C(=C(Cl)c2ccccc2)c2ccccc2)cc1
active: [1] 0.0347 µM | [7] 42 µM | [8] 22 µM | [15] 79.9 µM | [18] 24.9 µM | [19] 67.3 µM
inactive: all other assays above

CCCCc1nc2cccnc2n1Cc1ccc(-c2ccccc2-c2nnn[nH]2)cc1
active: [1] 9.12 µM | [3] 50 µM | [9] 50 µM | [15] 50 µM | [18] 89.8 µM | [19] 50 µM
not listed: [6] | [7] | [12] | [20]
inactive: all other assays above
